Compound activity (PubChem BioAssay)
E coli growth-1 = E. coli V3065 growth inhibition, primary screen, counter-screen for AddAB inhibitor project, absorbance, OD600; actives 0.27% (n = 330,000); inhibition, % at 11.9 µM; 18 h;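 active means inhibition above the campaign's mean inhibition across all tested compounds plus 3 SD, cut at about 9.9% in these data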;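 further: uninfected addAB+ strain grown without phage in ampicillin broth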
Tat export inh = E. coli Tat export inhibitors, primary screen, MC4100, TorA-mCherry reporter, fluorescence, single point | inhibition, % at 10 µM | actives 0.036% (n = 340,000);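 active means mean replicate inhibition at least 50% and at least half of replicates individually reaching 50%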;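 further: exported cargo escapes ClpAP degradation while cytoplasmic cargo is degraded and loses fluorescence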
phage Ecoli inh = growth loss of phage-infected E. coli, primary screen, RecBCD inhibitor project, absorbance, with phage, HTS; inhibition, % at 11.9 µM; actives 0.26% (n = 360,000); AID 651602, 2012; in the data active means inhibition above about 11%
E coli growth-2 = E. coli growth inhibition, primary screen, OD600. actives 0.21% (n = 330,000). Escherichia coli growth, 23 h; active compounds read low. OD600 absorbance (concentration not given with the values). AID 1053175, 2014;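 active means OD600 absorbance below the run mean of sample wells minus 3.6 SD, in any replicate, cut at about 0.56 in these data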
AddAB inh = growth inhibition of E. coli expressing H. pylori AddAB, primary screen, AddAB inhibitor project, absorbance | inhibition, % at 11.9 µM | actives 0.29% (n = 330,000); in the data active means inhibition above about 12%
Hits are given with their value; – = inactive; · = no result shown; ! = repeats disagree. Rows were chosen to be rich in hits. Some 0.5% of all compounds tested hit in one or more screens of this group.

SMILES	E coli growth-1	Tat export inh	phage Ecoli inh	E coli growth-2	AddAB inh
Cc1c(N=Cc2ccco2)n(Cc2ccccc2)c2ccccc12	·	·	·	–	·
CN1C(=CC(=O)c2cccc(S(=O)(=O)N3CCCCC3)c2)C(C)(C)c2ccccc21	·	·	·	–	·
CCOC(=O)C1C2COc3ccccc3C2N2C(=O)N(c3ccc(OC)cc3)C(=O)[C@]12C (stereo partly specified)	·	·	·	–	·
CC(C)N=C1CC(C)(C)CC(=O)/C1=C(\O)CCCN1C(=O)c2ccccc2C1=O	·	·	·	–	·
Oc1ccccc1Nc1nc(NCc2ccco2)c2ccccc2n1	–	–	–	·	–
Cc1ccc(N2C(=O)Cc3ccccc3C2=O)cc1	–	–	–	–	–
NC1=C(Br)C(=O)c2ncccc2C1=O	·	–	35	·	·
COc1cc(C)c(Cc2cnc(N)nc2N)cc1OC	101	·	·	·	100
O=C1C=C(c2cc(F)ccc2F)CC(c2ccc(Cl)cc2)C1 (stereo unspecified)	·	·	·	–	·
Cc1noc(C)c1COC(=O)c1cccc(S(=O)(=O)N2CCOCC2)c1	–	53	–	–	–
CNc1cccnc1C=NNC(N)=S	·	–	–	·	·
CC1(C)CC(=O)C(C=Nc2ccc(O)cc2)=C(O)C1	–	–	–	–	–
Cc1cc([N+](=O)[O-])ccc1NC(=O)Nc1ccc(F)cc1F	–	–	–	0.51	–
CCN1CSC(=S)N(Cc2ccc(OC)cc2)C1	–	–	–	0.495	–
Cc1cccc(C(=O)CC(=O)c2cc(Cl)ccc2O)c1	–	–	·	0.472	–
OC(c1cc(C(F)(F)F)nc2c(C(F)(F)F)cccc12)C1CCCCN1 (stereo unspecified)	–	–	–	0.424	–
Cc1ccn2c(Nc3ccc4c(c3)OCO4)c(-c3ccccn3)nc2c1	–	–	–	0.43	–
COc1ccc(C=NNC(=O)c2cccc(F)c2)cc1COc1ccccc1	·	·	·	–	·
CC(=O)c1cccc(N(CC(=O)NCCc2ccccc2)C(=O)c2csnn2)c1	–	–	–	0.53	–
O=C(Nc1nnc(-c2ccccn2)o1)c1cccc(Cl)c1	–	–	–	–	–
CCN1/C(=C/c2ccc3cc(C)ccc3[n+]2CC)Sc2cc(C)ccc21	·	–	–	0.35	·
O=C(NC(=S)NNC(=O)c1ccccc1O)c1ccc([N+](=O)[O-])cc1	16.1	–	–	·	–
Nc1ccc2ncccc2c1N	–	–	–	–	–
O=C1CSC(=S)N1/N=C/c1ccc2c(c1)OCCO2	9.9	–	–	·	–
CCCCCCCCCn1c2c(c(=N)c3c1CCC3)CCCC2	·	–	·	0.43	·
SMILES	E coli growth-1	Tat export inh	phage Ecoli inh	E coli growth-2	AddAB inh
COc1ccc(CCNC(=O)CC(=O)NN=Cc2ccc(Br)cc2)cc1OC	·	·	·	–	·
O=C(NCc1ccncc1)C(=O)NN=Cc1cccnc1	·	·	·	–	·
O=C(COc1ccc(Cl)cc1)Nc1ncc([N+](=O)[O-])s1	·	–	–	–	·
N#Cc1ccc(NC(=O)NN2CCCCCC2)cc1	·	–	–	0.528	·
CC(=O)Nc1ccc(S(=O)(=O)N=C2SCCN2S(=O)(=O)c2ccc(NC(C)=O)cc2)cc1	·	·	·	–	·
CCOc1ccccc1N1CCN(Cc2cccc(OC)c2O)CC1	–	–	–	–	–
CC(O)c1nc2ccccc2n1CC(=O)Nc1ccc2c(c1)OCCO2 (stereo unspecified)	–	–	–	–	–
C#CCOCCOCCOCCNc1nc(N2CCN(C(=O)C(Cc3ccc(O)cc3)n3cc(C(N)CC(C)C)nn3)CC2)nc(N2CCN(C(=O)C(C(C)CC)n3cc(C(N)Cc4ccc(O)cc4)nn3)CC2)n1 (stereo unspecified)	·	·	·	–	·
CCN1/C(=C/c2ccc3cc(C)cc(C)c3[n+]2CC)Sc2cc(C)ccc21	·	–	–	0.12	·
Nc1ncc(N=Nc2cc(C(=O)O)ccc2Cl)s1	11	–	–	–	–
O=C(CC(=O)c1cc(Cl)ccc1O)c1ccccc1	–	–	–	0.476	–
O=C(NC(=S)NNC(=O)c1ccco1)c1ccccc1	–	–	–	0.51	–
CCCCCCCCCCCCCCCC[n+]1ccc(C=NO)cc1	·	·	·	0.4	·
Cc1c(NC(=O)COc2cccc(F)c2)c(=O)n(-c2ccccc2)n1C	–	–	–	–	–
CC(C)CC(N)c1cn(C(CCC(=O)O)C(=O)N2CCNCC2)nn1 (stereo unspecified)	·	·	·	–	·
Clc1ccc2[nH]c3c(c2c1)CCc1cn[nH]c1-3	–	–	–	0.56	–
CCn1cc(C(=O)NCC(C)C)c(=O)c2cc(F)c(N3CCN(C(=O)c4ccco4)CC3)cc21	–	–	–	–	–
COc1cc2nc(Nc3ccc(C)c(Cl)c3)nc(N)c2cc1OC	–	–	–	–	–
